Eight compounds from PubChem BioAssay (NCATS) can be followed below.

Assay [1] deals with Peroxisome proliferator-activated receptor gamma (Homo sapiens) (UniProt P37231). As to the kind of experiment: qHTS assay for small molecule agonists of peroxisome proliferator-activated receptor gamma signaling (AID 588536; active means well fitted curve in the direction sought with a large enough effect in the signal ratio, with a control signal flat, not every such curve was filed as active; the % refers to the signal ratio;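 further: 0% = DMSO basal wells and 100% = rosiglitazone at 2 µM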). Particulars: HEK293 PPARg-UAS-bla, beta-lactamase ratio, 16 h, percent of rosiglitazone response, DMSO as zero; series mostly up to 76.7 µM. The method in brief:
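Beta-lactamase reporter read-out: CCF4 fluorescence (ex 405, em 460/530 nm) after 2 h at RT. HEK293 GeneBLAzer cells were treated for 16 h at 37 C. Hill fits gave EC50 and efficacy versus 2 uM rosiglitazone (100%) and DMSO (0%).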
Background: Quantitative high-throughput screening tests each substance at several concentrations.

In assay [2] the target is Vitamin D3 receptor (Homo sapiens) (UniProt P11473). As to the kind of experiment: qHTS assay for small molecule antagonists of vitamin D receptor signaling (AID 588541; calls by dose curve;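 further: receptor activated by calcitriol during compound treatment; on the % scale 0 is the no-effect control and ±100 the full control effect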). Particulars: HEK293T VDR-UAS-bla, beta-lactamase ratio, antagonist mode; series mostly up to 76.7 µM. The method in brief: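 VDR-UAS-bla HEK293T cells in 2% charcoal-stripped FBS were stimulated with 1-alpha,25-dihydroxyvitamin D3 (3 nM final) plus compound for 16 h at 37 C. The beta-lactamase CCF4 readout was normalized to 50 nM agonist and DMSO, and Hill fits gave IC50.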

For assay [3] the target is unchanged. The experiment in a line: qHTS assay for small molecule agonists of vitamin D receptor signaling (AID 588543; calls by dose curve;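 further: 0% = DMSO basal and 100% = reference agonist control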). To be noted: HEK293T VDR-UAS-bla, beta-lactamase ratio, 16 h; series mostly up to 76.8 µM. The method in brief: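 Agonist-mode beta-lactamase reporter: HEK293T VDR-UAS-bla cells in charcoal-stripped 2% FBS, compound series 16 h 37 C, CCF4 2 h RT. EC50 from Hill fit, scaled against DMSO and 50 nM calcitriol control.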

Assay [4] can be described thus: qHTS assay for small molecule agonists of retinoid X receptor alpha signaling (AID 588544; calls by dose curve; further: potency means the concentration at half of the fitted maximal effect;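 on activation: 0% = DMSO basal wells and 100% = reference agonist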). Particulars: HEK293T RXRa-UAS-bla, beta-lactamase reporter, 18 h; 530 nm emission.
Assay [5] deals with Retinoic acid receptor RXR-alpha (Homo sapiens) (UniProt P19793). Described as above. To be noted: HEK293T RXRa-UAS-bla, beta-lactamase reporter, 18 h; series mostly up to 76.7 µM.
Assay [6] deals with Thyroid hormone receptor beta (Homo sapiens) (UniProt P10828). As to the kind of experiment: qHTS assay for small molecule agonists of thyroid hormone receptor beta signaling (AID 588545; calls by dose curve). To be noted: TR-UAS-bla GripTite HEK 293, beta-lactamase ratio, agonist mode, 18 h; series mostly up to 76.7 µM. The method, boiled down:
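In this cell-based screen, titrated compounds act on HEK 293 cells held in medium with 2% charcoal/dextran FBS, NEAA and pyruvate for 18 hrs at 37 C. Responses are expressed relative to T3 (10 nM) as 100% and basal DMSO as 0%.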

Assay [7] can be described thus: qHTS assay for small molecule antagonists of retinoid X receptor alpha signaling (AID 588546; active means well fitted inhibition curve with a large enough effect in the signal ratio, with a control signal flat, not every such curve was filed as active; the % refers to the signal ratio; further: potency means the concentration at half of the fitted maximal effect;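 on max response: cells stimulated with 9-cis-retinoic acid as agonist; on the % scale 0 is the no-effect control and ±100 the full control effect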). To be noted: HEK293T RXRa-UAS-bla, beta-lactamase ratio, antagonist mode; measured here: W530 green channel, cytotoxicity proxy. The method in brief:
(§1)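 Beta-lactamase reporter inhibition, read as CCF4 fluorescence ratio (ex 405, em 460/530 nm) after 2 h at RT. HEK293T UAS-bla cells, 2500/well, were stimulated with 9-cis-RA at 500 or 100 nM final alongside test compound for 18 h at 37 C.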

Assay [8] deals with Retinoic acid receptor RXR-alpha (Homo sapiens) (UniProt P19793). The assay is described as above. Particulars: HEK293T RXRa-UAS-bla, beta-lactamase ratio, antagonist mode. The method in brief: as §1
Assay [9] in a line: qHTS assay for small molecule activators of the p53 signaling pathway (AID 651743; active means well fitted activation curve with a large enough effect in the signal ratio, not every such curve was filed as active; the % refers to the signal ratio; further: % of control where 0% means no effect). Particulars: HCT-116 p53RE-bla, beta-lactamase FRET ratio, 16 h; activation: stronger effect = higher value. The method in brief:
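Following 16 hours of compound exposure at 37 C, HCT-116 cells bearing the p53RE-bla reporter were loaded with LiveBLAzer B/G FRET substrate for 2 hours at room temperature and fluorescence intensity was recorded.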

Assay [10] can be described thus: qHTS assay for small molecule activators of the nuclear factor-kappa B (NF-kB) signaling pathway (AID 651749; active means well fitted activation curve with a large enough effect in the signal ratio; the % refers to the signal ratio; further: % of control where 0% means no effect). Particulars: NF-kB-bla ME-180 cells, beta-lactamase FRET ratio, 16 h; activation: stronger effect = higher value. The method, boiled down:
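In this qHTS format, compounds acting as activators increase NF-kB-driven beta-lactamase in ME-180 cells, measured as disrupted FRET after 16 hr exposure at 37C and 5% CO2.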

Assay [11] addresses Peroxisome proliferator-activated receptor alpha (Homo sapiens) (UniProt Q07869). The experiment in a line: qHTS assay for small molecule agonists of the peroxisome proliferator-activated receptor alpha (PPARalpha) signaling pathway (AID 651778). Further: % of control where 0% means no effect. Particulars: PathHunter PPARalpha complementation, chemiluminescence, 6 h; max response: stronger effect = higher value. The method in brief:
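Enzyme-fragment complementation assay in which ligand-bound PPARalpha translocates and forms an active enzyme that generates chemiluminescence. Cells were plated overnight, exposed to compound for 6 hr at 37 C, and then given detection reagent for 60 min at room temperature.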

Assay [12] can be described thus: qHTS assay for small molecule agonists of the antioxidant response element (ARE) signaling pathway measured by Nrf2-dependant transcriptional activity (AID 720636; active means well fitted curve in the direction sought with a large enough effect in the repeat runs; an effect the other way counts as inactive or inconclusive; further: % of control where 0% means no effect). Particulars: ARE-luc HepG2, Nrf2 luciferase reporter, 16 h; series mostly up to 92.4 µM. The method in brief: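 In HepG2 cells engineered with an Nrf2-responsive luciferase gene, ARE induction was quantified as luminescence after 16 hr compound treatment at 37 C.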

Assay [13] in a line: qHTS assay for small molecule agonists of the antioxidant response element (ARE) signaling pathway measured by Nrf2-dependant transcriptional activity - cell viability counter screen (AID 720653; active means well fitted curve in the direction sought with a large enough effect in the repeat runs; an effect the other way counts as inactive or inconclusive; further: on the % scale 0 is the no-effect control and ±100 the full control effect). To be noted: ARE-bla HepG2 viability, CellTiter-Glo ATP luminescence, 16 h; max response: stronger effect = lower value. The method, boiled down:
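ARE-bla HepG2 cells treated with compounds for 16 h at 37C; this counter screen measures viability as intracellular ATP by CellTiter-Glo luminescence after 30 min at room temperature.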

The nature of assay [14]: qHTS assay for cell viability of the p53RE-bla HCT-116 cell line (AID 743292). Further: nearly all actives have a fitted effect of over 55% in size. Further: potency means the concentration at half of the fitted maximal effect. Particulars: p53RE-bla HCT-116 viability, ATP luminescence, 16 h; series mostly up to 95 µM. The method, boiled down:
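Intracellular ATP of p53RE-bla HCT-116 cells measured by luciferase luminescence following 16 h compound incubation at 37 C; DMSO-only wells served as vehicle controls.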

Assay [15] in a line: qHTS assay for environmental chemicals that activate the Aryl hydrocarbon Receptor (AhR) signaling pathway (AID 651777). Further: % of control where 0% means no effect; nearly all actives have a fitted effect of over 15% in size. Particulars: 1A2-DRE human hepatoma cells, luciferase, 24 h; activation: stronger effect = higher value. The method, boiled down: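 Measured luciferase activity, read 30 min after One-Glo addition at room temperature, from human hepatoma cells bearing a dioxin response element–CYP1A2 promoter reporter and exposed to compound for 24 hr at 37 C.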

Assay [16] can be described thus: qHTS assay for small molecule activators of the human pregnane X receptor (PXR) signaling pathway (AID 720659; call rule not given here; further: 0% is about no effect). To be noted: DPX-2 HepG2 CYP3A4-luciferase, 24 h; series mostly up to 92.3 µM.
Assay [17] can be described thus: qHTS assay for cell viability of HEK293 cells (AID 743288). Further: nearly all actives have a fitted effect of over 50% in size. Further: potency means the concentration at half of the fitted maximal effect. On max response: on the % scale 0 is the no-effect control and ±100 the full control effect. To be noted: ATP luminescence (CellTiter-Glo), 18 h; max response: stronger effect = lower value. The method, boiled down: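 Readout is luciferase-coupled ATP content (CellTiter-Glo luminescence, 30 min room temperature) as a measure of metabolically competent cells. Parental HEK293 cells were plated 5 h or more before compound addition, then treated 18 h at 37 C.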

Assay [18] addresses Nuclear receptor subfamily 1 group I member 2 (Rattus norvegicus) (UniProt Q9R1A7). As to the kind of experiment: qHTS assay for small molecule activators of the rat pregnane X receptor (rPXR) signaling pathway (AID 651751; call rule not given here; further: 0% is about no effect). To be noted: rPXR reporter cells, luciferase (One-Glo), 24 h.
Assay [19] can be described thus: qHTS assay for small molecule antagonists of peroxisome proliferator-activated receptor delta signaling (AID 588535; active means well fitted inhibition curve with a large enough effect in the signal ratio, with a control signal flat, not every such curve was filed as active; the % refers to the signal ratio;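 on max response: cells co-treated with a PPAR-delta agonist as stimulator during compound exposure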). To be noted: HEK293T PPARd-UAS-bla, beta-lactamase FRET ratio, 18 h; 460 nm channel. The method in brief: (§2)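 Fluorescence from CCF4-loaded GeneBLAzer PPAR-delta-UAS-bla HEK293T cells (2 hrs RT loading) quantified reporter inhibition after an 18 hr, 37 C compound exposure across a titration.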

The target in assay [20] is Peroxisome proliferator-activated receptor delta (Homo sapiens) (UniProt Q03181). Described as above. To be noted: HEK293T PPARd-UAS-bla, beta-lactamase FRET ratio, 18 h; series mostly up to 76.7 µM. The method in brief: as §2

SMILES strings stand for the structures. “And” between values parts separate entries of the source, which are not always exact repeats. Equal entries are not always repeated. Inconclusive results are not listed. Some structures have more than one record in an assay (separate samples or runs), and their calls can disagree. The source made the active and inactive calls. Unless noted, the call rests on the fitted dose curve; in most records, active means well fitted curve in the direction sought with a large enough effect; inconclusive means small, poorly fitted or top-dose-only effect, or another doubt; inactive means no such curve, though single readings can be large; an effect the other way counts as inactive or inconclusive.

Chain of Peroxisome proliferator-activated receptor delta (Homo sapiens) (Q03181 whole entry, looked up): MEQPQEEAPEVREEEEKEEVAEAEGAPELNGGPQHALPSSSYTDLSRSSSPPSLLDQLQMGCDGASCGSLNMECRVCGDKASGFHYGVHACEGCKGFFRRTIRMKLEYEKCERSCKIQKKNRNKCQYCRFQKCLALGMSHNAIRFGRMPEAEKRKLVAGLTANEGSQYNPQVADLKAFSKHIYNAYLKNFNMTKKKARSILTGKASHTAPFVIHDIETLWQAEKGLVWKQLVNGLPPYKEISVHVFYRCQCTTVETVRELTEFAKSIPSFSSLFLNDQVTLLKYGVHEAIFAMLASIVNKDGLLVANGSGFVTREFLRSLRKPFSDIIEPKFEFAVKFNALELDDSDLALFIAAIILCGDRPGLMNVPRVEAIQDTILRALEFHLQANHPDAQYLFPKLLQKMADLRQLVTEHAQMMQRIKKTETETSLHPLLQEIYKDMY
Chain of Peroxisome proliferator-activated receptor gamma (Homo sapiens) (P37231 whole entry, looked up): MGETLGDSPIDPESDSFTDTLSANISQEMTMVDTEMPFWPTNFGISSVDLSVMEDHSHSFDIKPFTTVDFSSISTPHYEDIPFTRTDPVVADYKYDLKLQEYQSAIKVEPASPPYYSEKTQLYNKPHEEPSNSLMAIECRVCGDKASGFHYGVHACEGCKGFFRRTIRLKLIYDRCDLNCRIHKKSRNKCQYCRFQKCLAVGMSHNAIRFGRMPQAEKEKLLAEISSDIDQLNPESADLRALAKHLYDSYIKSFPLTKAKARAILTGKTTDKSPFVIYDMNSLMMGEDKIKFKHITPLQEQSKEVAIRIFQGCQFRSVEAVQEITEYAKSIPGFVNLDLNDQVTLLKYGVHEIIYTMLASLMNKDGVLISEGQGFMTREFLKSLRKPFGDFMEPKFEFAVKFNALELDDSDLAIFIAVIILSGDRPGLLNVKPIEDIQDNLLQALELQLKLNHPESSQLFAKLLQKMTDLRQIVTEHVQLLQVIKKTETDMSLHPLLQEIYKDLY
Chain of Vitamin D3 receptor (Homo sapiens) (P11473 whole entry, looked up): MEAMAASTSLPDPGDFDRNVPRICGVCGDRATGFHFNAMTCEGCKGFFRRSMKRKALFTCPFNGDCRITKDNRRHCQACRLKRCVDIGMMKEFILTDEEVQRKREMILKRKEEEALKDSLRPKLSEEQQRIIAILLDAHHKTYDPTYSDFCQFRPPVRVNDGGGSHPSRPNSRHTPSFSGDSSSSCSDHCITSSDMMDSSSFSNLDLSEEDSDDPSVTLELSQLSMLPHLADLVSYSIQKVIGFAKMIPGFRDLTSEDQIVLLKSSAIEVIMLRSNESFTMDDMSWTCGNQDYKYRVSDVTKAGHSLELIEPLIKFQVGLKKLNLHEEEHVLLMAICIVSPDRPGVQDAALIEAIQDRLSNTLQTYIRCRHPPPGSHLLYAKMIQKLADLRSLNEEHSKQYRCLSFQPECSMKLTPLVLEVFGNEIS
Chain of Nuclear receptor subfamily 1 group I member 2 (Rattus norvegicus) (Q9R1A7 whole entry, looked up): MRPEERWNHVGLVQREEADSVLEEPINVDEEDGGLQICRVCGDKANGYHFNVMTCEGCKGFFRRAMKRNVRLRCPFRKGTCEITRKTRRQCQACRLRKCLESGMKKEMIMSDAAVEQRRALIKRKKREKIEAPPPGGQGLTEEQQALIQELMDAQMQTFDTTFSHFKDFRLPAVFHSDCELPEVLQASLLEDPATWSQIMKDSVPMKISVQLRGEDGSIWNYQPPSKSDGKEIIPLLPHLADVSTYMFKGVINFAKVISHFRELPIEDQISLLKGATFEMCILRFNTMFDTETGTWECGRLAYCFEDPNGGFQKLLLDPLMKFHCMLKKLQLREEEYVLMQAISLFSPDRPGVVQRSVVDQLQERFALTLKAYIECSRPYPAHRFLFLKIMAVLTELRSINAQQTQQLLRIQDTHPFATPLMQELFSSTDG
Chain of Retinoic acid receptor RXR-alpha (Homo sapiens) (P19793 whole entry, looked up): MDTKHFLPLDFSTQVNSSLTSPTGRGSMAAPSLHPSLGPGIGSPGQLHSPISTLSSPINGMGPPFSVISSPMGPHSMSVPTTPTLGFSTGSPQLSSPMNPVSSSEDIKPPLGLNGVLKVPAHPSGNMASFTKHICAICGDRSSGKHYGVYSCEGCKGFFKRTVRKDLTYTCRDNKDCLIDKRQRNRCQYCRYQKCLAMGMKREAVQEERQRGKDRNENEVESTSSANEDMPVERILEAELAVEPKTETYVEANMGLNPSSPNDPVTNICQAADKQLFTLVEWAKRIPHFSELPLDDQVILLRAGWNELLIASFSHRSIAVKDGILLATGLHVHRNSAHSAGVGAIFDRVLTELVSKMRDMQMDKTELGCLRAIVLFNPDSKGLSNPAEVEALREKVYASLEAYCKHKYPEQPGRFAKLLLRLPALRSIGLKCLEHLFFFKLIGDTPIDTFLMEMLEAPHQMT
Chain of Thyroid hormone receptor beta (Homo sapiens) (P10828 whole entry, looked up): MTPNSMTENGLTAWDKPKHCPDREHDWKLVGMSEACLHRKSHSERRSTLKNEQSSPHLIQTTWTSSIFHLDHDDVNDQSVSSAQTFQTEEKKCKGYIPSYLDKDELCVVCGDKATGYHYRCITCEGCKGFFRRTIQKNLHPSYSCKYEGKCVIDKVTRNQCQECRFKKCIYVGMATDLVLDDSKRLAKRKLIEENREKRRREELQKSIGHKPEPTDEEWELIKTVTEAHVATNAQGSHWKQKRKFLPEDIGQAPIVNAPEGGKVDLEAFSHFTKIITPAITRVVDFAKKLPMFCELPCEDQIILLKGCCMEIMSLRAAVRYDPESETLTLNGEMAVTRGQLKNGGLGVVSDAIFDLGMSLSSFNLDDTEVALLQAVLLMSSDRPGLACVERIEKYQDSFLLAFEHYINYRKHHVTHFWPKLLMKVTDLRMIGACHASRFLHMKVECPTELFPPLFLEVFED
Chain of Peroxisome proliferator-activated receptor alpha (Homo sapiens) (Q07869 whole entry, looked up, the tested form may be a part): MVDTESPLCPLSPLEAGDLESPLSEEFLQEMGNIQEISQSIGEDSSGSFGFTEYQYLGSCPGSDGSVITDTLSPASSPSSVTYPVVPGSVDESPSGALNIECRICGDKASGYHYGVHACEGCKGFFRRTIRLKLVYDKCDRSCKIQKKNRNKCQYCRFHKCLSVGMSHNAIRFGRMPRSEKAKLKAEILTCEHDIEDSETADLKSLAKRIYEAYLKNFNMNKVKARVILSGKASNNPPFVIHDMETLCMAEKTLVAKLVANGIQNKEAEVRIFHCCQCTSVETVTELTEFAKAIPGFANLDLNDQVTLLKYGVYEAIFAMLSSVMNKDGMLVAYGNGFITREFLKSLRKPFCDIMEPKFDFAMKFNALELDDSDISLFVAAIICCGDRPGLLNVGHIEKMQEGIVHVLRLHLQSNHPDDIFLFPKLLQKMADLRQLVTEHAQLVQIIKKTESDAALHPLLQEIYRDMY

Turning to `CC(=O)CC(=O)Nc1ccccc1C`, the result in assay [1] and in assay [3] was inactive. The Potency result in assay [2], in assay [5], in [6], in assay [12] and in assay [14] was “inactive” in each case. In addition, the max response in assay [4] was 16.5%; in assay [7] it was 14.1%; in assay [8], -30.4% (inactive); in assay [11], -0.992% (inactive); in assay [13], -6.37% (inactive). The activation in assay [9] is -0.568% (inactive); in [10] it was -0.183% (inactive).

Turning to `Cc1ccc(S(=O)(=O)C(I)I)cc1`, the max response in assay [4] is -69.8%. Further, the Potency result in assay [5] and in [12] was “inactive” each time. Also, the activation in assay [9] is 4.66% (inactive); in [10], -6% (inactive); in assay [15], -11.1% (inactive). The compound was classed as inactive in assay [16].

Regarding `CCCCOCC(C)O` (centres undefined), the outcome in assay [1] and in assay [3] was inactive. Further, the max response in assay [4] is -5.52%; in assay [7] it was 12% and -0.638%; in [8] it was -37.2% (inactive) and 3.13% (inactive); in assay [11], 0.397% (inactive) and 0.0173% (inactive); in assay [13], -1.21% (inactive) and -1.7% (inactive); in assay [17], -2.11% (inactive). Further, the max response in assay [18] is 5.94% (inactive) and 2.87% (inactive). The Potency result in assay [5], in [6], in assay [12] and in [14] was “inactive” each time. Also, the activation in assay [9] was -6.14% (inactive); in [10], 0.734% (inactive) and -0.5% (inactive); in assay [15] it was 1.48% (inactive) and -0.559% (inactive). The Potency in assay [17] is 1410 µM (active).

With `CCCN(CCC)c1c([N+](=O)[O-])cc(C(F)(F)F)c(N)c1[N+](=O)[O-]`, in assay [3], the outcome was inactive. In addition, the Potency entry in [6] and in assay [12] was “inactive” each time. For the same compound, the max response is -8.88% in assay [7], -37.1% (inactive) in [8] and -20.5% (inactive) in assay [17]. The activation in assay [15] was 2.99% (inactive). In addition, the Potency in assay [14] was 50.1 µM (active).

`CC/C=C/CCCCCCCCCCOC(C)=O`: the max response was 25.9% in assay [19]; -22.5% in assay [4]; -1.44% (inactive) in assay [11]; -7.88% (inactive) in assay [17]; 3.81% (inactive) in assay [18]. For the same compound, the Potency result in assay [20], in [2], in assay [5], in assay [6] and in assay [14] was “inactive” each time. The result in assay [3] and in assay [16] was inactive. Moreover, the activation in assay [15] was -0.59% (inactive).

For `O=c1[nH]sc2ccccc12`, the result in assay [3] and in assay [16] was inactive. The Potency result in [6] is “inactive”. Further, the values for the max response in assay [7], in assay [11] and in assay [13] were -44.3%, -8.62% (inactive) and -17.7% (inactive), respectively. Besides, the Potency in [8] was 20 µM (active). Also, the activation in assay [9] is -3.28% (inactive); in assay [10], -1.58% (inactive).

Take `O=S(=O)(O)c1ccc(N=Nc2cc(S(=O)(=O)O)c3ccccc3c2O)c2ccccc12`: the max response in assay [19] is 26.6%; in assay [4], -24.8%; in assay [7] it was 4.4%; in assay [8], 4.36% (inactive); in assay [11], -9.4% (inactive); in assay [18], -7.09% (inactive). The Potency result in assay [20], in [2], in assay [5], in [6] and in assay [12] was “inactive” throughout. Besides, the outcome in assay [1], in assay [3] and in assay [16] was inactive. Also, the activation is 2.63% (inactive) in assay [9], 0.356% (inactive) in assay [10] and 3.98% (inactive) in [15]. For the same compound, the Potency in [17] was 44.7 µM (active); in [14], 39.8 µM (active).

`CC(C)(C)c1cc(C(C)(C)C)c(O)c(C(C)(C)C)c1`: the max response is 12% in assay [19]; -17.5% in assay [4]; 7.66% (inactive) in [11]; -4.45% (inactive) in [17]; -4.2% (inactive) in assay [18]. Further, the Potency entry in assay [20], in assay [6], in assay [12] and in [14] was “inactive” in each case. The Potency in [5] is 0.794 µM (active). Also, in [9], the activation is 3.15% (inactive). For the same compound, the compound was classed as inactive in assay [16].
